Several values for one entry are separate records, joined by “and”; a condition that tells them apart may be missing. Identical values can stand only once. This is part of a sample that, as a whole, favours compounds with a hit. Of some 83,000 tested, about 20% had one in any assay.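 48-hour exposure, single concentration, 96-well plates; percent growth endpoint where 0 means no net growth. Active: below 10.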 Activity calls are given as the source filed them.

The test system of this assay is LOX IMVI melanoma. Kind of assay: NCI-60 one-dose screen, 48 h (100 = growth as untreated, 0 = no growth, -100 = all killed). As to conditions: 10 µM unless noted.
For the molecule `Oc1cccnc1CN1CCOCC1`, the growth was 93.1% (inactive).
For `COc1cc2c(cc1O)C(=O)CCCC2`, the growth is 90.8% (inactive).
On to `S=c1nn[nH]n1C1CCCCC1`, for which the growth is 111% (inactive).
As to `Cc1ccc(NC(=S)N/C=C(\c2ccccc2)S(=O)Cc2ccccc2)c(C)c1` (stereo not drawn), the growth was 102% (inactive).
In the case of `O=C(O)/C=C/C=C/c1ccccc1`, the growth was 99.3% (inactive) and 97.9% (inactive).
The figure for `CC(C)(C(=O)c1cccnc1)c1cccnc1` is 102% (inactive) and 111% (inactive); for `CCCCCCC(C)CC1=C(O)c2ccccc2C(=O)C1=O` (stereo not drawn) it is 10.2% (inactive).
With `S=c1ccc2ccccc2[nH]1`, the growth is 102% (inactive) and 103% (inactive).
Consider `O=C1C2=C(Nc3cc(Cl)ccc3N2)OC1c1c[nH]c2ccc(COc3ccccc3)cc12` (stereo not drawn), for which the growth was 70.2% (inactive).
With `Oc1ccc(O)c(-c2ccccc2)c1`, the growth is 49.3% (inactive).
In the case of `O=C1C=CC[C@H](/C=C/c2ccccc2)O1` it was 5.77% (active) and -35.8% (active).
For `COC(=O)c1nc(=S)[nH]c(C(=O)OC)c1C(=O)c1ccccc1`, the growth is 94.2% (inactive).
Regarding `COc1ccc(COC=O)cc1`, the growth is 100% (inactive).
Regarding `OCCCc1ccccc1`, the growth is 107% (inactive).
`O=c1[nH]c(=O)c2[nH]c(=O)[nH]c2[nH]1`: the growth is 102% (inactive).
For `O=[N+]([O-])c1cccc(N=Cc2ccccc2)c1`, the growth is 102% (inactive).
The figure for `O=C(NC(=O)c1ccc(F)c(Cl)c1)NC1CC1` is 98.6% (inactive).
The figure for `COCCCNC1=C(C#N)C(=O)NC(c2cccs2)S1` (stereo not drawn) is 105% (inactive); for `CN(C)c1ccc(C(=N)c2ccc(N(C)C)cc2)cc1` it is 28.9% (inactive) and 33.9% (inactive).
In the case of `Cc1cccc(Cl)c1N`, the growth is 98.6% (inactive).
For the molecule `ON=C(C1CCCCC1)C1CCCCC1`, the growth was 95.6% (inactive).
Regarding `CNc1ccc(Cl)cc1S(=O)(=O)c1ccccc1[N+](=O)[O-]`, the growth was 77.5% (inactive) and 81.4% (inactive).
With `Cc1c(O)nc(N)[nH]c1=O`, the growth is 99.4% (inactive).
As for `Cc1cc(Cl)nc(Nc2ccccc2)n1`, the growth was 97% (inactive).
Take `CCCC(=O)OCC(COC(=O)CCC)OC(=O)CCC`: the growth is 101% (inactive).
On to `COc1ccc2oc3cc(NCCN(C)C)ccc3c(=O)c2c1`, for which the growth is 83% (inactive) and 58.2% (inactive).
Take `N#Cc1c(N)nc2c(c(-c3ccc(Cl)cc3)nn2-c2ccccc2)c1C#N`: the growth was 96.6% [100 µM] (inactive).
For `Cc1c(Cl)cc(Cl)c(N)c1Cl`, the growth was 99% (inactive).
The figure for `CCOC(=O)c1csc(N)n1` is 105% (inactive) and 99.1% (inactive); for `O=c1[nH]c(=O)n(C2OC(CO)C(O)C2O)cc1I` (stereo not drawn) it is 98.9% (inactive) and 92.4% (inactive); for `Cc1cc(NC(=O)NC(=O)c2ccccc2N(C)C)ccc1Oc1ncc(Br)cn1` it is 27.3% (inactive) and 49.7% (inactive).
In the case of `C(=N\OCCc1ccccc1)/c1ccccn1` it was 122% (inactive) and 101% (inactive); in that of `O=c1[nH]nnc2cc(Cl)ccc12`, 101% (inactive).
For `CC(CN(C)C)CN1c2ccccc2Sc2ccccc21` (stereo not drawn), the growth was 80.6% (inactive) and 83.5% (inactive) and 73.2% (inactive).
For `CCOP(C)(=O)/C(Cc1ccc(OC)c(OC)c1)=N\O` (stereo not drawn), the growth is 96.5% (inactive).
In the case of `O=C(O)COc1ccccc1F`, the growth was 96.5% (inactive).
On to `CC(=O)Nc1ccc(OC(C)=O)cc1`, for which the growth is -24% (active) and 100% (inactive).
Take `CC(C)(C)OC(=O)NCCc1ccc(N)cc1`: the growth was 106% (inactive).

(Values after PubChem BioAssay (NCI).)
